From PubChem
Rows were chosen to be rich in hits. Some 11% of all compounds tested hit in one or more screens of this group.
Tau fibril ThT = blocks human tau fibril formation measured by thioflavin T | Potency, µM (doses to about 57.4 µM), without a hit: at the highest dose activity, negative = inhibition, actives largely listed as inhibitors | 270,000 tested, 2.1% active | recombinant tau K18 P301L, heparin-induced fibrillization, ThT fluorescence; further: potency means the concentration at half of the fitted maximal effect; nearly all actives have a fitted effect of over 55% in size
Target sequence (P10636 561-689 P618L limits assumed): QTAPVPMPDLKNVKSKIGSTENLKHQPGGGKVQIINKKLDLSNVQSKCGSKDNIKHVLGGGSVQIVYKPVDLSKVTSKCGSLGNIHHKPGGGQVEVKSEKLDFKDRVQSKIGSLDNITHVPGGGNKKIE
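Tau K18 P301L fragment (15 uM unlabeled plus 0.24 uM Alexa 594-labeled) in 100 mM sodium acetate pH 7 with compound, fibrillization induced by 20 uM heparin for 6 hr at 37 C. Thioflavin T (30 uM) added, fluorescence read after 1 hr (ex 450, em 510 nm).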
Sfp PPTase inh = blocks B. subtilis Sfp PPTase activity; Q9F4F7; Biochemical Sfp PPTase activity, qHTS; Potency, µM, for inactives: largest response in the series, negative = inhibition, most hits filed as inhibitors; AID 1490; 310,000 tested, 3.5% active;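 further: the enzyme is Sfp with the accession as filed and its product quenches rhodamine fluorescence; potency means the concentration at half of the fitted maximal effect; 0% = enzyme reaction without inhibitor and -100% = no enzyme wells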
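Fluorescence-quenching assay: 15 nM Sfp-PPTase preincubated 15 min at room temperature with compound, then 5 uM rhodamine-CoA and 12.5 uM BHQ-2-labelled YbbR peptide added. Fluorescence (ex 525/em 598 nm) read at start and after 30 min; difference gives rate.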
G9a block = inhibitors of human histone lysine methyltransferase G9a; Q96KQ7; G9a H3K9 monomethylation, AlphaScreen, 2 h; Potency, µM (doses to about 102 µM), for inactives: top-dose activity, negative = inhibition, usual class: inhibitors; 350,000 tested, 8.8% active; AID 504332; further: potency means the concentration at half of the fitted maximal effect; nearly all actives have a fitted effect of over 75% in size
Target sequence (Q96KQ7 913-1193 limits assumed): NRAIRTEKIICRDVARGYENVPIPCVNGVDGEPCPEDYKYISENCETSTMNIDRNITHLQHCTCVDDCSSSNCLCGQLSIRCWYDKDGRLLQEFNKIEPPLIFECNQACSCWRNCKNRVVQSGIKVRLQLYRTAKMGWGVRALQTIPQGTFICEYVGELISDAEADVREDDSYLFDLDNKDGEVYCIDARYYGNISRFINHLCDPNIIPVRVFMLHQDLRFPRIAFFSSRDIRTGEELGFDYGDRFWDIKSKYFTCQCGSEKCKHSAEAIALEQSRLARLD
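Readings reflect AlphaScreen signal from monomethyl-H3K9 antibody detection. HMT at 20 nM; substrate b-H3K9 500 nM; cofactor SAM 20 uM; 2 h RT reaction; compounds tested as titrations in qHTS with 15 min preincubation.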
Tau fibril FP = blocks human tau fibril formation measured by polarization; P10636; K18 P301L tau heparin fibrillization, Alexa594 FP, 6 h; Potency, µM (doses to about 57.7 µM), for the others: at the top dose activity, negative = inhibition, actives largely listed as inhibitors; 280,000 tested, 0.39% active; further: potency means the concentration at half of the fitted maximal effect; nearly all actives have a fitted effect of over 55% in size
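K18 P301L tau (15 uM unlabeled/0.24 uM Alexa 594-labeled, final) + compound + heparin 20 uM final; 100 mM NaOAc pH 7; 6 hr 37 C; ThT 30 uM final added, 1 hr RT; FP ex 555/em 632 nm.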
FBPA coupling cs = counter-screen for Giardia aldolase inhibitors: coupling enzyme system | coupling enzyme system counterscreen, AmpLite Red fluorescence | activity change, negative = inhibition, % at 58.2 µM, hits read low | 290,000 tested, 0.67% active; in the data active means activity change below about -30%
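Activity here indicates interference with the coupling reaction, not aldolase inhibition. Compounds at 57.5 uM final met coupling enzymes for 10 min at RT; substrate and AmpLite Red detection followed, with a 525/598 nm fluorescence read after 20 min.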
Tau fluor cs = counter-screen for tau fibril formation inhibitors. AID 1463. Potency, µM (titrated, usually from 57.7 µM), for the others: at the top dose activity change, negative = decrease. tau K18 P301L (four-repeat tau fragment) Alexa594 fluorescence, heparin fibrillization. 280,000 tested, 0.93% active; further: potency means the concentration at half of the fitted maximal effect; nearly all actives have a fitted effect of over 55% in size
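Human K18 P301L tau (15 uM unlabeled plus 0.24 uM Alexa 594-labeled, final) in 100 mM sodium acetate pH 7 was mixed with compound and 20 uM heparin and incubated 6 hr at 37 C.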
* marks the source's active call; other numbers are inactive results; ? = inconclusive; . = no result given; ! = not confirmed by another sample; [ ] = remark or other dose. Unless noted, the call rests on the fitted dose curve; in most records, active means well fitted curve in the direction sought with a large enough effect; inconclusive means small, poorly fitted or top-dose-only effect, or another doubt; inactive means no such curve, though single readings can be large; an effect the other way counts as inactive or inconclusive. Unless noted, on the % scale 0 is the no-effect control and ±100 the full control effect.

SMILES	Tau fibril ThT	Sfp PPTase inh	G9a block	Tau fibril FP	FBPA coupling cs	Tau fluor cs
Cc1noc(C)c1C(=O)Nc1cc(S(=O)(=O)N2CCCCC2)ccc1N(C)C	.	.	40µM*	.	.	.
Cc1sc(C2C(C#N)=C(N)N(c3ccc(Cl)cc3)C3=C2C(=O)CCC3)cc1CN1CCOCC1 (centres undefined)	-8%	.	11%[59 µM]	-2%	.	-7%
Cc1ccc(-c2nnc3ccccc3c2C(=O)Nc2ccc(F)cc2)cc1	6%	.	1%[59 µM]	4%	.	-5%
Cc1ccc(C)c(NC(=O)N2CCc3cc(S(=O)(=O)N4CCC(C)CC4)ccc32)c1	6%	.	1%[59 µM]	?	.	-15%
CC(=O)N1CCc2cc(S(=O)(=O)NC(Cc3ccccc3)C(=O)NCc3ccccc3)ccc21 (centres undefined)	-2%	.	-3%[59 µM]	4%	.	-18%
COc1ccc(/C(O)=C2/C(=O)C(=O)N(CC3CCCO3)C2c2cccc(OC)c2)cc1 (centres undefined)	-13%	-5%	-35%[59 µM]	0%	2	-9%
CCN(CC(=O)Nc1ccc(NC(C)=O)cc1)C(=O)CN1C(=O)C2CCCCC2C1=O (centres undefined)	.	.	21%[59 µM]	.	.	.
CCOC(=O)c1ccc(NC(=O)c2cccc(S(=O)(=O)N3c4ccccc4CC3C)c2)s1 (centres undefined)	-6%	22%	22%[59 µM]	8.9µM*	-5	?
CCOc1ccc(NC2=C(Cl)C(=O)N(C3CCCCC3)C2=O)cc1	-16%	19%	?	-4%	-2	0%
COc1ccccc1OC(=O)CCc1nc2ccccc2s1	?	14µM*	50µM*	0%	-2	-21%
CCOc1ccc(N(CC)S(=O)(=O)N2CCCC(C(=O)Nc3ccc(OC)c(Cl)c3)C2)cc1 (centres undefined)	-4%	.	1%[59 µM]	-1%	.	?
Cc1ccc(C)c(CN2C(=O)c3ccccc3S(=O)(=O)c3ccc(C(=O)N4CCN(Cc5ccccc5)CC4)cc32)c1	-8%	.	?	-13%	.	-18%
Cc1ccnc(SCC(=O)c2cccc([N+](=O)[O-])c2)n1	-10%	50µM*	22µM*	-3%	0	-13%
CC1=CC(=NOC(=O)/C=C/c2ccccc2)C=C(C)C1=O	22µM*	-19%	30%[0.501 µM]	?	-45*	-28%
COc1cccc(NC(=S)N2CCn3cccc3C2c2cccnc2)c1 (centres undefined)	?	9%	28µM*	8%	1	-5%
CCN(CC)CCOC(=O)C1(c2ccc([N+](=O)[O-])cc2)CCCC1	5%	8%	13µM*!	-8%	2	3%
CN(C)c1ccc(CN(C(=O)/C=C/c2ccco2)C2CCS(=O)(=O)C2)cc1 (centres undefined)	-15%	-2%	.	0%	1	-16%
CCN1CCN(C(=O)C2CCN(Cc3nc(-c4cccc(Cl)c4)oc3C)CC2)CC1	-9%	6%	?	7%	0	0%
Clc1ccc(/C=N/NC2=Nc3cccc4cccc2c34)cc1	2.8µM*	6%	-6%[59 µM]	12%	-4	-23%
Fc1ccc(OCc2nnc(-c3ccccc3Br)o2)c(Cl)c1	.	-7%	76%	.	1	.
Cc1cc(Nc2cc(Cl)ccc2C)n2nc(-c3ccccc3)nc2n1	-9%	.	-19%[59 µM]	-2%	.	-1%
Cc1ccc(F)cc1N=Cc1c(O)c2ccccc2oc1=O	.	24%	79µM*	.	-1	.
COC(=O)CCCC[C@@H]1SC[C@@H]2NC(=O)N[C@@H]21	-13%	14%	.	-3%	-1	-17%
CN1CCN(c2nc(-c3ccc(C(C)(C)C)cc3)nc3ccccc23)CC1	.	?	32µM*	.	-4	.
COc1ccc2c(c1)c1c(c(=O)n(Cc3ccccc3)c(=O)n1CC(=O)Nc1ccccc1F)n2C	0%	.	-32%[59 µM]	2%	.	-8%
SMILES	Tau fibril ThT	Sfp PPTase inh	G9a block	Tau fibril FP	FBPA coupling cs	Tau fluor cs
COc1ccc(C(=O)NCc2nnc(SCC(=O)c3ccc(F)cc3)n2C)cc1OC	.	.	-2%[0.501 µM]	.	.	.
O=C(O)C(S)[C@@H](S)C(=O)O (some centres undefined)	7.9µM*	-90%	?	11µM*	0	-29%
Cc1ccc(/C=C2\C(=O)Nc3ccccc32)o1	5%	16µM*	8.9µM*	-3%	-7	1%
Cc1ccc2c(c1)/C(=C/c1ccco1)C(=O)N2	11µM*	?	25µM*	3%	-1	-21%
COCCN(CC(=O)NCC1CCCO1)C(=O)CCC(=O)Nc1cc(C)ccn1 (centres undefined)	14%	-9%	28µM*	-5%	-1	7%
CCN(CC)CCN1C(=O)C(O)=C(C(=O)c2ccco2)C1c1ccccn1 (centres undefined)	?	-25%	11µM*	-8%	-9	-12%
CC(C)[C@@H](N)C(=O)N/N=C/c1ccc2nccnc2c1	.	-22%	5.6µM*	4%	1	-4%
COC(=O)c1ccc(C2C(C#N)=C(C)NC3=C2C(=O)CC(C)(C)C3)cc1 (centres undefined)	-4%	10%	10%	2%	1	?
C/C(=N\Nc1nc2c(s1)CCCC2)c1ccccc1	14µM*	?	?	-9%	-6	?
CC(/C=C1\SC(=S)N(NC(=O)c2ccc(O)cc2)C1=O)=C\c1ccccc1	5%	50µM*	?	1%	-10	7%
COC(=O)CN=Cc1c(C)[nH]n(-c2ccccc2)c1=O	-4%	-7%	?	0%	0	1%
CC1SC(=NC(=O)c2ccco2)NC1=O (centres undefined)	-8%	-8%	50µM*	-11%	-4	-8%
COc1cc2c(cc1OC)C(c1ccccc1F)NCC2 (centres undefined)	.	8%	26%[0.501 µM]	.	0	.
CC[N+](CC)(CC#Cc1ccccc1)CC(=O)c1ccc(Cl)cc1	-6%	1%	7.1µM*	-2%	-1	-10%
COc1ccc(-c2[nH]nc3nc(-c4cc(Br)ccc4OC)cc(C(=O)O)c23)cc1	?	.	-7%[59 µM]	-14%	.	-29%
O=C1c2ccccc2C(=O)C1c1ccccn1	?	14%	-33%	6%	0	-6%
COc1ccc(CCNCC(=O)Nc2ccccc2C(F)(F)F)cc1	-2%	-12%	2.5µM*	-2%	-1	-3%
Cc1ccc(NC(=O)CN2CCCN(S(=O)(=O)c3ccc(Br)s3)CC2)cc1	-20%	-3%	50µM*	7%	-1	-27%
N#Cc1cccc(NC(=O)N2CCCC3(CCN(C(=O)c4cccc(F)c4)CC3)C2)c1	.	6%	-1%[12.7 µM]	.	0	.
Cc1cccnc1NC(=O)c1ccc2c(c1)OCCO2	.	.	0%	.	.	.
Cc1cc(Br)ccc1OCCn1ccnc1	-3%	9%	32µM*	-3%	0	6%
Cc1cccc(C)c1NC(=O)CN(C)C(=O)c1ccccc1Cc1ccccc1	.	.	6%	.	.	.
